Assay results: PubChem BioAssay (NCI)
This is part of a sample that, as a whole, favours compounds with a hit. Of some 83,000 tested, about 20% had one in any assay.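 Negative percent growth values reflect cell death: -40 means 40% of the cells present at the start died, and -100 means all died.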 Active and inactive are the calls of the source. How the source made its calls: active means growth percent below 10; inactive means the rest.

test system: HL-60(TB) leukemia; experiment: NCI-60 one-dose screen, 48 h (100 = growth as untreated, 0 = no growth, -100 = all killed); details: 10 µM unless noted

Structure (SMILES)	growth
C[C@]12CCC3c4ccc(O)cc4C[C@@H](CCCCCCCCCS(=O)CCCC(F)(F)C(F)(F)F)C3C1CC[C@@H]2O (stereo not given in full)	73.3% (inactive)
O=[N+]([O-])c1ccc(C(c2ccccc2)c2ccccc2)cc1	79.3% (inactive)
CN1CC[C@H](c2c(O)cc(O)c3c(=O)cc(-c4ccccc4Cl)oc23)[C@H](O)C1	-23.1% (active)
CCn1nc(C#Cc2c(C)ccc3c(Nc4ccc(Cl)cc4)nccc23)c2c(N)ncnc21	-16% (active)
COc1cc(/C=C/C(=O)c2c(C)nc3ccccc3c2C)ccc1OCCCCOc1cc2c(cc1OC)C(=O)N1CCC[C@H]1C=N2	-34.1% (active)
Clc1ccc(/C=N/Nc2nc3ccccc3s2)c(Cl)c1	98.5% (inactive)
COCc1nc2ccccc2[nH]1	96.5% (inactive)
CC(C)(C)CC(C)(C)Nc1c(-c2ccc(-c3ccccc3)cc2)nc2cnccn12	92.9% (inactive)
COc1ccc2sc3c(NCCCN)nc4ccccc4c3c(=O)c2c1	2.17% (active)
CCOC(=O)CCCCCCCCC(=O)OCC	97.4% (inactive)
NC(=NCCCOc1ccc(F)cc1)Nc1ccc(Cl)c(Cl)c1	48.2% (inactive)
CCCCCCCCC(=O)Nc1ccc(O)cc1	61.5% (inactive)
O=C(Nc1ccc(Cl)c(Cl)c1)O/N=C\c1c(Cl)ccc([N+](=O)[O-])c1Cl	-61.4% (active)
COc1cc2ccnc(C=O)c2cc1OC	-27.4% (active)
COc1ccc2nc(N=Nc3c(O)ccc4ccccc34)sc2c1	4.48% (active)
COc1ccc(C(=O)N2N=C(c3ccc(Br)cc3)CC2c2cn(-c3ccccc3)nc2-c2ccccc2)cc1 (stereo not given)	32.7% (inactive)
CN(C)C1CCN(C(=O)c2ccc(NC(=O)Nc3ccc(-c4nc(N5CCOCC5)c5cccn5n4)cc3)cc2)CC1	4.58% (active)
Cn1c2ccccc2c2nnc(N/N=C/c3ccccn3)nc21	-46.1% (active)
CCCCCCCCCOc1c(OC)cc(C2CC(=O)Nc3c2c(C)nn3-c2nc3ccccc3[nH]2)cc1OC (stereo not given)	9.26% (active)
O=C(NN1C(=O)CSC1c1cccc([N+](=O)[O-])c1)c1ccc(NC(=O)c2ccccn2)cc1 (stereo not given)	67.6% (inactive)

Structure (SMILES)	growth
CCCCN(CCCC)C(=N)c1ccnc2ccccc12	64.8% (inactive)
CC(=O)c1nc2ccccc2n1CC(=O)c1cccc(Cl)c1	-28.9% (active)
NC(=S)N/N=C1\c2ccccc2-c2c(F)c(F)c(F)c(F)c21	44.4% (inactive)
O=c1oc2ccccc2c(Cl)c1Cl	41.4% (inactive)
COc1cccc(-c2nc3sccn3c2-c2ccnc(NCCNS(=O)(=O)c3cccc(Cl)c3)c2)c1	15.6% (inactive)
CCCCOc1nc2cc(Cl)ccc2cc1/C=C/c1cc(/C=C/c2cc3ccc(Cl)cc3nc2OCCCC)n(-c2ccccc2)n1	77.8% (inactive)
Cc1cccc(C[C@H](NC(=O)Nc2ccc(Cl)cc2F)C(=O)N[C@@H]2C(=O)N3C[C@H](O)C[C@H]3C(=O)N3CCN(C)C[C@H]3C(=O)N[C@@H](C)C(=O)N3C[C@H](C)C[C@H]3C(=O)O[C@H]2C)c1	32.8% (inactive)
CC12CCCC(CC(=O)c3[nH]c4ccccc4c31)C2 (stereo not given)	-0.598% (active)
O=C(O)COc1ccc(-c2cssc2=S)cc1	101% (inactive)
O=C(N/N=C/c1ccccc1Cl)c1cccc2ccccc12	127% (inactive)
CCCCCCCCCCCC(=O)OC(C)C(=O)Nc1ccccc1 (stereo not given)	91.7% (inactive)
O=C(NCc1ccccc1)C(Cl)Cl	95.9% (inactive)
CCCCCCC(C)(O)c1ccccc1 (stereo not given)	94.6% (inactive)
O=C1C(=O)c2c(nc3ccc(Br)cn23)-c2ccccc21	-58.2% (active)
O=C(/C=C/c1ccc(Cl)cc1)c1ccc(Nc2nc(NCCO)nc(N3CCOCC3)n2)cc1	99% (inactive)
COc1ccc2[nH]c3nc4cnccc4cc3c2c1	108% (inactive)
O=C1C=CC(=O)N1Cc1ccco1	108% (inactive)
CC1SC(c2ccc(N(C)C)cc2)N(NC(=O)C(O)(c2ccccc2)c2ccccc2)C1=O (stereo not given)	84.2% (inactive)
COc1cc(C)c2sc3ccccc3c(=O)c2c1NCCN(C)C	61.2% (inactive)
O=C1/C(=C\c2cn(CC(O)CN3CCCCC3)c3ccccc23)c2ccccc2N1c1c(Cl)cccc1Cl (stereo not given)	-36.5% (active)
